In the library only some 2.9% were active in any assay of this set; here they are far more common.
A549 tox: Nrf2 qHTS screen for inhibitors: counterscreen for cytotoxicity | A549 ARE-Fluc cells, CellTiter-Fluor viability, 18-24 h | Potency, µM (top dose mostly 46 µM), without a hit: at the top dose activity change, negative = cytotoxicity, most hits filed as inhibitors | 390,000 compounds, 0.16% hits | AID 504648, 2011; note: % is set by controls: 0 for no effect and ±100 for the full control effect
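A549 ARE-Fluc cells in 5% FBS OPTI-MEM, 5000 cells/well, rested 2 h then exposed to compounds in concentration-response for 18-24 h at 37 °C. Viability by CellTiter-Fluor fluorescence (Ex 405/Em 525) after 30 min; luciferase luminescence (BugLite, 15 min, RT) read afterwards.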
S2 tox: Viability Counterscreen for Primary qHTS for Inhibitors of ATXN expression | AID 651635, 2014 | S2 cells (HEK-293 line with an ATXN2-luciferase reporter) viability, CellTiter-Fluor protease fluorescence, 24 h | Potency, µM (doses to about 56.7 µM), usual class: cytotoxic | 400,000 compounds, 0.49% hits; note: nearly all actives have a fitted effect of over 40% in size
Nrf2 block: Nrf2 qHTS screen for inhibitors; 360,000 compounds, 2.1% hits; A549 ARE-Fluc reporter, luciferase luminescence, 18-24 h; Potency, µM (highest dose often 46 µM), for inactives: at the top dose activity change, negative = inhibition, usual class: inhibitors; AID 504444, 2011; note: % is set by controls: 0 for no effect and ±100 for the full control effect; nearly all actives have a fitted effect of over 60% in size
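Quantitative HTS in A549 cells stably bearing an antioxidant response element-firefly luciferase construct. Inhibition of Nrf2-driven transcription was scored by luminescence after 18-24 h of compound exposure at 37 °C.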
Nrf2 activator: qHTS of Nrf2 Activators; AREc32 ARE-luciferase reporter (MCF7-derived line), luminescence, 24 h; Potency, µM (highest dose often 46.1 µM), for the others: at the top dose activation, most hits filed as activators; 410,000 compounds, 0.31% hits; note: % of control where 0% means no effect; nearly all actives have a fitted effect of over 65% in size
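Luciferase luminescence (Steady-Glo, 30 min at room temperature) served as the read-out of ARE activation in AREc32 cells treated with compounds for 24 hr at 37 deg C.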
ATXN2 expr inh: Primary qHTS for Inhibitors of ATXN expression; AID 1745845, 2022; HEK-293 ATXN2-luciferase reporter, luminescence, 24 h; Potency, µM (titrated, usually from 57 µM), for inactives: top-dose activity change, negative = inhibition, usual class: inhibitors; 360,000 compounds, 0.72% hits; note: % is set by controls: 0 for no effect and ±100 for the full control effect; nearly all actives have a fitted effect of over 55% in size
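ATXN2-luciferase reporter cells (luciferase flanked by upstream and downstream ATXN2 gene portions) were treated 24 h at 37 °C with compounds at up to 57 uM. SteadyGlo luminescence gave expression; GF-AFC fluorescence gave viability.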
Numbers without * were called inactive; i = inactive; ? = inconclusive; nt = no result shown; [ ] = remark or other dose. Calls come from the whole dose curve; as a rule, active = well fitted curve in the direction sought with a large enough effect; inconclusive = small, poorly fitted or top-dose-only effect, or another doubt; inactive = no such curve, though single readings can be large; an effect the other way counts as inactive or inconclusive. Potency is the fitted concentration of half-maximal effect.

SMILES | A549 tox | S2 tox | Nrf2 block | Nrf2 activator | ATXN2 expr inh
N#Cc1nc(Nc2ccc(F)cc2)nc(NC2CCCC2)n1 | -16% | nt | -13% | nt | nt
Cc1cccnc1C(c1ccc(F)cc1)N(C)C(=O)C1CCN(CCOc2ccc(Cl)cc2Cl)CC1 (configuration not stated) | nt | 28µM* | nt | -3% | 32µM*
CCOC(=O)C1CCCN(c2nc3c(S(=O)(=O)c4ccc(CC)cc4)nnn3c3ccsc23)C1 (configuration not stated) | -1% | nt | -13% | 0% | nt
Cc1ccc(C(=O)c2cc([N+](=O)[O-])ccc2N2CCCCC2)cc1 | 16µM* | i | ? | 3% | -3%
COc1ccc(S(=O)(=O)Nc2ccc3c(c2)N(C(C)=O)CCC3)cc1OC | 0% | i | -20% | 0% | 9%
O=C1NC(c2cccc(Br)c2)=N/C1=C\c1ccco1 | -13% | i | ? | 8.9µM* | 8%
COc1ccc(C2c3ccc4ccccc4c3Oc3ncn(CCCO)c(=N)c32)cc1 (configuration not stated) | ? | nt | -21% | 6% | 25µM*
COc1cccc(CN(C)C(=O)c2[nH]c(C)c(C(C)=O)c2C)c1OC | -1% | i | 23µM* | 0% | -13%
Cc1c(CC(=O)NCCCCCC(=O)O)c(=O)oc2cc3c(cc12)CCC(C)(C)O3 | 3% | i | 10µM* | -1% | 2%
COc1ccc(-c2ccc(C)cc2)cc1C1C2C=CCCC2(C)C(=O)N1Cc1ccccc1 (configuration not stated) | -2% | nt | -24% | nt | nt
Cc1nc2ccc(N)cc2c(=O)n1Cc1ccc(Cl)cc1 | 1% | i | 21% | 2% | 40%
COc1ccccc1NS(=O)(=O)c1cccc(C(=O)N/N=C/c2c(C)nn(-c3ccccc3)c2N2CCCC2)c1 | -2% | i | 18µM* | 3% | 0%
COc1ccccc1NC(=O)COc1ccccc1 | 5% | i | ? | 11µM* | 49%
C#CCn1c(=NC(=O)c2ccc(S(=O)(=O)N3CCc4ccccc4C3)cc2)sc2cc(S(N)(=O)=O)ccc21 | 5.2µM* | 18µM* | 3.3µM* | -2% | ?
CCOc1ccc(CCNC(=O)c2ccc(Cn3c(=O)c4cccn4c4cccnc43)cc2)cc1 | ? | nt | 12µM* | -1% | nt
COc1ccccc1C1CN(Cc2cnn(C)c2)Cc2ccccc2O1 (configuration not stated) | nt | i | nt | nt | nt
Cc1cccc(Cn2c(=O)n(Cc3ccccc3)c(=O)c3c2c2cc(C)ccc2n3C)c1 | 1% | i | ? | 0% | 13%
COC(=O)c1c(NC(=O)/C=C/C(=O)O)sc(C)c1-c1ccc(C)cc1 | -26% | ? | ? | 20µM* | ?
COc1cccc(NC(=O)c2sc3nc(C)c(C(=O)Nc4ccc(Cl)cc4)c(-c4ccc(Br)cc4)c3c2N)c1 | 5% | nt | 0%[9.27 µM] | 0% | nt
Cc1c(C#N)c(NC(=O)CCl)n(Cc2ccccc2)c1C | -1% | 8.4µM* | -28% | ? | 11µM*
O=C(NCc1ccccc1Cl)C(=O)NCC(c1cccs1)S(=O)(=O)c1cccs1 (configuration not stated) | 3% | nt | nt | 7% | nt
Cc1cccc(Nc2nc(N)nc(CCl)n2)c1 | -13% | ? | 5% | 14µM* | ?
COc1ccc(C2Nc3ccccc3C(=O)N2Cc2ccccc2)cc1Oc1ccc(NC(C)=O)cc1 (configuration not stated) | -11% | nt | ? | nt | nt
Cc1ccc(NS(=O)(=O)c2cccc(C(=O)NC3CCN(Cc4ccccc4)CC3)c2)c(C)c1 | ? | i | 21µM* | 0% | ?
COc1ccc(C2Nc3ccccc3C(=O)N2Cc2ccccc2)cc1COc1ccc(F)cc1 (configuration not stated) | 8% | nt | -12% | nt | nt
SMILES | A549 tox | S2 tox | Nrf2 block | Nrf2 activator | ATXN2 expr inh
C/C(=N\Nc1nccnc1Cl)c1ccc(Cl)c(Cl)c1 | 2% | i | ? | 14µM* | 20%
CC(c1ccccc1)C(CC(=O)O)C(=O)NC1CCCCC1 (configuration not stated) | -3% | i | 3% | 0% | 2%
Cc1cccc(/C=C(\c2nc3ccccc3[nH]2)S(=O)(=O)c2ccccc2)c1 | ? | ? | 23µM* | ? | ?
COc1ccc(OC)c(C(=O)COC(=O)c2ccccc2O)c1 | -2% | nt | 0% | 13µM* | nt
O=C(NC(c1ccccc1)c1ccccc1)c1ccc(Br)o1 | ? | i | 21% | 2% | -14%
O=C(Nc1ccc(OCc2ccccc2)cc1)c1cccnc1 | -2% | i | 11% | 0% | 21%
O=[N+]([O-])c1cc(-n2cnnn2)ccc1N1CCC(Cc2ccccc2)CC1 | ? | i | 10µM* | 0% | -30%
Cc1[nH]n2c(=O)cc(C(C)(C)C)nc2c1-c1ccccc1 | -24% | i | 7.3µM* | -1% | 18µM*
COc1ccc2[nH]c3c(N4CCN(Cc5ccc6c(c5)OCO6)CC4)ncnc3c2c1 | -16% | ? | ? | 7% | 28µM*
CC(C)CC(=O)Nc1n[nH]c2c1CN(C(=O)C1CCN(C)CC1)C2(C)C | nt | nt | nt | nt | 1.1µM*
C/C(=N\Nc1nc(C)cc(-c2ccccc2)n1)c1cccc(N)c1 | -4% | ? | 21µM* | 2% | nt
O=C1CCCC2=C1C1(CCSC1)N=C(Nc1nc3ccccc3o1)N2 (configuration not stated) | -2% | nt | -5% | nt | nt
CC(C)(CNC(=O)c1cnn(-c2nccc(-c3cccs3)n2)c1C1CC1)N1CCOCC1 | nt | i | nt | nt | nt
COc1cccc(C2c3c(ncn(-c4ccc(C(C)(C)C)cc4)c3=N)Oc3ccc4ccccc4c32)c1 (configuration not stated) | -6% | nt | ? | nt | nt
O=C(CSc1nc2nn(-c3ccccc3)c(=O)c-2c2n1CCCCC2)Nc1cccc(F)c1 | -9% | i | 9.2µM* | 0% | -11%
Cc1c(C#N)c(NC(=O)CCl)n(Cc2ccc(F)cc2)c1C | -25% | 21µM* | 18µM* | ? | ?
COC(=O)c1c(OCc2ccccn2)cc(=O)n2c1CCN(C(=O)c1cc(C(C)C)nn1C)CC2 | nt | i | nt | nt | nt
CC(=O)c1cccc(NC(=O)C(C)OC(=O)c2ccc(S(C)(=O)=O)c([N+](=O)[O-])c2)c1 (configuration not stated) | -4% | nt | 21% | nt | nt
COc1cccc(-c2nc3c(c(SCc4ccccc4)n2)Cc2c(CO)cnc(C)c2O3)c1 | 13% | nt | ? | 4% | nt
COc1ccc(Cn2c(C(=O)O)c(CNCc3ccc(OC)cc3OC)c3ccc(C)cc32)cc1 | 13µM* | ? | ? | 4% | -10%
Cc1csc2c(N3CCN(C(=O)Nc4ccc(Cl)c(Cl)c4)CC3)ncnc12 | -16% | ? | 21µM* | 3% | 20µM*
Cn1ccc(C(=O)NCC2CCC3(CCN(Cc4ccc(F)cc4F)CC3)O2)n1 (configuration not stated) | nt | i | nt | nt | nt
CC(=C\c1ccccc1)/C=C1/SC(=S)N(CCCC(=O)O)C1=O | -9% | i | -21% | -2% | ?
